Test results published in PubChem BioAssay (NCI).
The panel holds about 83,000 compounds, 20% with a hit somewhere; the sample as a whole holds those more often.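 Cell lines were cultured in 96-well plates, exposed to a single compound concentration, and assessed for percent growth 48 hours later.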 A number with no mark means an inactive call. The source made the active and inactive calls. The calls were made as follows: active = growth percent below 10; inactive = the rest.

Key:
Experiment in all cases: NCI-60 one-dose screen, 48 h (100 = growth as untreated, 0 = no growth, -100 = all killed)
[1] = system: SK-MEL-2 melanoma; settings: 10 µM
[2] = system: EKVX NSCLC; settings: 10 µM unless noted
[3] = system: SN12C renal; settings: 10 µM unless noted
[4] = system: TK-10 renal; settings: 10 µM unless noted
[5] = system: ACHN renal; settings: 10 µM unless noted
[6] = system: CAKI-1 renal; settings: 10 µM unless noted
[7] = system: A498 renal; settings: 10 µM unless noted
[8] = system: CCRF-CEM leukemia; settings: 10 µM unless noted
[9] = system: MOLT-4 leukemia; settings: 10 µM unless noted
[10] = system: UO-31 renal; settings: 10 µM unless noted

Structure (SMILES) | growth [1] | growth [2] | growth [3] | growth [4] | growth [5] | growth [6] | growth [7] | growth [8] | growth [9] | growth [10]
Clc1nc(Cl)c2ncn(C/C=C\Cn3cnc4c(Cl)nc(Cl)nc43)c2n1 | 23.5% | -68% (active) | -11.3% (active) | -45.6% (active) | -94.5% (active) | -97.2% (active) | -18.2% (active) | -73.4% (active) | -55.4% (active) | –
COc1cc2c(cc1OCCCCN1CCN(CC(=O)Nc3ccc(Cl)cc3C(=O)c3ccccc3Cl)CC1)N=CC1CCCN1C2=O (stereo unspecified) | -67.5% (active) | – | -81.1% (active) | -90.1% (active) | -92.4% (active) | -89.8% (active) | -97.2% (active) | -59.8% (active) | -44.7% (active) | –
COc1cc2c(cc1OCCCCCCN1CCN(c3ncnc4ccccc34)CC1)N=CC1CCCN1C2=O (stereo unspecified) | 3.62% (active) | -8.7% (active) | -10.4% (active) | 1.29% (active) | 0.483% (active) | -19.6% (active) | – | -32.8% (active) | -32.1% (active) | –
COc1cc2c(Nc3ccc(Br)cc3F)ncnc2cc1OCC1CCN(C)CC1 | – | 35.4% | 16.9% | -4.33% (active) | 9.47% (active) | 0.316% (active) | -71.1% (active) | 14.5% | 18.1% | -88.3% (active)
O=c1[nH]c([C@@H]2CCCN2)nc2c1oc1ccc(Cl)cc12 | – | 61.4% | 81.3% | 52.3% | 71.5% | 42.4% | 6.25% (active) | 63.1% | 68.4% | 58.4%
COc1cc2ncnc(Nc3ccc(F)c(Cl)c3)c2cc1NC(=O)/C=C/CN1CCCCC1 | – | -40.3% (active) | -76.1% (active) | -88.8% (active) | -97.9% (active) | -85.4% (active) | -80.4% (active) | 6.37% (active) | -13.1% (active) | -90.2% (active)
O=C(Nc1cnn2ccc(N3CCC[C@@H]3c3cc(F)ccc3F)nc12)N1CC[C@H](O)C1 | – | 99.5% | 81.1% | 99.8% | 103% | 88.3% | 2.72% (active) | 95.5% | 96.8% | 82.8%
NC1=Nc2ccccc2N(O)N1 | 89.2% | – | 99.1% | 94.7% | 100% | 91.8% | – | – | 99.4% | –
CCCCN1C(=O)c2cccc3c(-c4ccc5c(c4)ncn5C4CCCCC4)ccc(c23)C1=O | – | 99.8% | 105% | 102% | 107% | 93.7% | 118% | 113% | 94.7% | 82.1%
O=C(NOC[C@H](O)CO)c1ccc(F)c(F)c1Nc1ccc(I)cc1F | – | 57.6% | 49.5% | 41.4% | 47.6% | 34.3% | -19.9% (active) | 83.7% | 66.6% | 24.6%
Cc1nc(N)sc1-c1ccnc(Nc2ccc(N3CCOCC3)cc2)n1 | – | 71.7% | 49.8% | 39.9% | 29.7% | 20.8% | 32.6% | 23% | 13.8% | 19.7%
CN1CCC(COc2cnc(-c3cccc(Cn4nc(-c5cccc(C#N)c5)ccc4=O)c3)nc2)CC1 | – | 58.6% | 82.2% | 102% | 74.4% | 79% | 95.1% | 34.7% | 55.2% | 77.8%
Cn1ccnc1C(=O)/C=C/c1ccc(CC(=O)Nc2ccc(C(F)(F)F)cc2)cc1 | – | 14.9% | 10% (active) | 32.6% | 27.9% | 33.5% | 64.5% | 8.58% (active) | -7.88% (active) | 22.1%
CO[C@H](C(=O)N[C@@H](CCCCNC(=O)OCc1ccccc1)C(=O)OC(C)(C)C)[C@@H]1Cc2cc3cc(OC4CC(OC5CC(O)C(O)C(C)O5)C(O)C(C)O4)c(C)c(O)c3c(O)c2C(=O)[C@H]1OC1CC(OC2CC(OC3CC(C)(O)C(O)C(C)O3)C(O)C(C)O2)C(O)C(C)O1 (stereo partly specified) | – | -25.1% (active) | -7.42% (active) | -9.57% (active) | -2.61% (active) | 22.6% | -89.9% (active) | 3.09% (active) | -12.6% (active) | 10.5%
CN1CC[C@H](c2c(O)cc(O)c3c(=O)cc(-c4ccccc4Cl)oc23)[C@H](O)C1 | – | 0.266% (active) | 10.4% | -0.739% (active) | 4.43% (active) | 10.1% | -54.2% (active) | 10.2% | 1.35% (active) | -14.1% (active)
O=C(Cn1ccc2ccccc21)Nc1ccc(-c2nc3ccccc3s2)cc1 | – | 107% | 101% | 104% | 111% | 100% | 99.1% | 97% | 94.5% | 92.4%
CN1CCN(c2nc(C3=C(c4c[nH]c5ccccc45)C(=O)NC3=O)c3ccccc3n2)CC1 | – | 82.6% | 92.3% | 47.3% | 70.2% | 54.9% | 75.1% | 100% | 74.7% | 64%
C=CC(=O)N1CCC(Oc2cc3c(Nc4ccc(Cl)c(Cl)c4F)ncnc3cc2OC)CC1 | – | 18.7% | 15.8% | -7.41% (active) | -3.88% (active) | -34.2% (active) | -69.8% (active) | 20.9% | -10.5% (active) | -31.6% (active)
NC[C@@](O)(c1ccc(Cl)cc1)c1ccc(-c2cn[nH]c2)cc1 | – | 27.1% | 29.3% | 5.87% (active) | 11.6% | 11.3% | -2.12% (active) | 15.8% | 13.2% | -13.6% (active)
CC(=O)c1cnc2ccc(-c3cc(Cl)c(O)c(Cl)c3)nc2c1NC1CCC(CN(C)C)CC1 (stereo unspecified) | – | -15.9% [2.5 µM] (active) | -7.95% [2.5 µM] (active) | -59.7% [2.5 µM] (active) | -0.784% [2.5 µM] (active) | -49.4% [2.5 µM] (active) | -88% [2.5 µM] (active) | 1.45% [2.5 µM] (active) | -36.4% [2.5 µM] (active) | -33.1% [2.5 µM] (active)
CC(=O)C1CC(C)CCC1C(C)C (stereo unspecified) | – | 106% | 83.8% | 83.2% | 87.8% | 122% | 92.4% | 70.5% | 83.1% | 67.4%
Cc1c(CN2CCN(C(=O)[C@H](C)O)CC2)sc2c(N3CCOCC3)nc(-c3cnc(N)nc3)nc12 | – | 1.75% (active) | 4.45% (active) | -31.4% (active) | -11% (active) | -17.8% (active) | -52.9% (active) | 7.59% (active) | 1.65% (active) | -30.6% (active)
Cc1cc(Nc2cc(N3CCN(C)CC3)nc(/C=C/c3ccccc3)n2)n[nH]1 | – | 36.1% | 11.7% | -0.298% (active) | 0.23% (active) | -45.3% (active) | -86.7% (active) | 13.8% | -5.35% (active) | -53.8% (active)
C[C@@H]1COC(Nc2ccc3ncnc(Nc4ccc(OCc5nccs5)c(Cl)c4)c3c2)=N1 | – | 32.2% | 53.8% | 20.4% | 23.3% | 36.4% | 22.5% | 24.7% | 18.4% | 18.7%
ClCc1ccc(-c2ccc(Cn3cnc4nc(Cl)nc(Cl)c43)cc2)cc1 | 65.8% | – | -29.8% (active) | -28.4% (active) | 5.65% (active) | -93.6% (active) | – | – | -42.5% (active) | –
COc1cc(Nc2ncc(F)c(Nc3ccc4c(n3)N(COP(=O)(O)O)C(=O)C(C)(C)O4)n2)cc(OC)c1OC | – | 32.7% | 22.8% | -43.8% (active) | 6.43% (active) | -54.1% (active) | -70.9% (active) | 29.9% | 29.6% | -23.9% (active)
Cn1cc(-c2[nH]c3cc(NC(=O)[C@H](N)C4CCCCC4)cc4c3c2C=NNC4=O)cn1 | – | 33.1% | -11.5% (active) | 17.1% | 4.51% (active) | 9.72% (active) | -43.7% (active) | -29.4% (active) | -36.8% (active) | -13.6% (active)
CC(C)(C)c1ccc(Cn2cc(CSc3nc4ccccc4s3)nn2)cc1 | – | 98.3% | 90.8% | 88.7% | 97.2% | 82.9% | 87% | 95% | 95.7% | 65.2%
COc1cc2c(cc1OCCCCCN1CCN(c3ncnc4ccccc34)CC1)N=CC1CCCN1C2=O (stereo unspecified) | 1.29% (active) | – | 1.92% (active) | -21.4% (active) | 1.61% (active) | -18.1% (active) | – | -37.2% (active) | 0.399% (active) | –
